According to the supplement of paper PMC6555819:

What follows are sequences tested on RARg:RXRa (NR concentration 270 nM, RXRa partner concentration 90 nM) (assay: PBM binding z-score (relative to random genomic background probes); higher = stronger binding; sequences stand for … in GC…GCGATTGACAGCGTAGAATGAAGG).
Procedure, shortened: (§1)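 Custom Agilent 4×180K protein-binding microarrays carried double-stranded probes. Their 34-nt variable regions held direct-repeat seeds, single-nucleotide variants, half-site ablations and random human genomic background sequences. Arrays were incubated 1 h with ligand-free nuclear receptor dimers in PBS pH 7.4, 2% milk, 0.02% Triton X-100, 1 mM DTT, 0.2 mg/mL BSA and 0.4 mg/ml salmon testes DNA. Antibodies against each partner (one per run) detected binding, and scanned fluorescence was regression-normalized. Binding z-scores use random background probes as reference.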
Work on TCGAGTAGGTTAGGGGCATTGAGAATGGCGTCGA yielded a PBM binding z-score of 0.14.
Work on TCGTATAGGTAAACAGGTGAAAGTCCGTAAGTTA yielded a PBM binding z-score of 0.368.
Sequence CTCGAAAGGTCGGATGAGGTGAGTATACGGATAA has a PBM binding z-score of 3.2.
CAAACTAGATCAAGGTCAAAGTCGGTTTGTGCCA showed a PBM binding z-score of 3.89.
CATAGCAGGCCAATCTGGGTCACTCAAGGCTTGA was tested, and the PBM binding z-score was 1.44.
AGAATGAGGTTATACGAAGATCAGGGAAGAAAGT showed a PBM binding z-score of 1.71.
GCTGCTAGGTGAACTGATGGTCAGCTAAAGCTCG gave a PBM binding z-score of 0.956.
Sequence CGACCTAGGTCAGAACAGGACAGTGAAGGATGAT has a PBM binding z-score of 3.3.
CGAACTAGGTCATAACAGGACAGTGAAGGATGAT gave a PBM binding z-score of 3.28.
Work on TCGGGTAGGTTAGTCGGGGCATTCAGCCAACATA yielded a PBM binding z-score of 0.503.
Work on CATACATGGTCAGCTAGGCCAGAGTAGGGACGGC yielded a PBM binding z-score of 0.156.
In the case of TCTATTAGTTGAAGGGCAACCAACGAGTCCGTTT, the PBM binding z-score is reported as 0.447.
In the case of CAAACTAGGTCACGAAAGGTGAAAGTCGAATGAC, the PBM binding z-score is reported as 5.68.
GCAGACAGGTGACACGCAGGTAACTCAGGGTGGC gave a PBM binding z-score of 0.798.
For AGAATGAGGTTAAGATCAGGTAAACAGAATACAT, the PBM binding z-score was 2.66.
CCTACTGGGCCAAAGGTCATTGAATCCAATGCTC gave a PBM binding z-score of 5.95.
TCGAGTTGGTCAAAGGTCACACACTCGAAATGCG showed a PBM binding z-score of 6.93.
With TCCTATAGGTAATACAGGTGAAAGTCGGCATCTA the PBM binding z-score was 0.471.
GATACAGGGTCAGCTAGAGCCCAGAGTATGGAAA showed a PBM binding z-score of 4.4.
TCGAGTAGGTTAGGGGCATTTAGAATGGCGTCGA gave a PBM binding z-score of 0.265.
CGAACTAGGTCAAGGGCAGTGAATCTCCGCACGC gave a PBM binding z-score of 3.74.
In the case of TAGCCTAGGTCATGAGGGCCAGTATAGTGTCGGC, the PBM binding z-score is reported as 4.06.
CGTCCAAGGTCATAGGAGGGCAGTGAAGACAGAT showed a PBM binding z-score of 5.77.
Sequence GCTCCTAGGTCAGGTTGGTCAGCTAACGGGTACG has a PBM binding z-score of 2.91.
With ATCTAAAGGTCGACGAGGTGAGTATACACCGTTT the PBM binding z-score was 4.38.
Work on ATATGTAGGTTAGCTGGGGTCATCCAGACTAGGC yielded a PBM binding z-score of 4.41.
With CAAACTAAGTCAAAGGTCAAAGTCGAGCCAACCA the PBM binding z-score was 6.82.
AATACAGGGTCATCGTAGGCCAGAGAACGCACAG showed a PBM binding z-score of 6.12.
With TCATATAGGTATATGCTAGGTGAAAGTCCGATCT the PBM binding z-score was 0.291.
ACTTACGGGCCAACGAGGTTATAGCACGCGTATA was tested, and the PBM binding z-score was 0.977.
For TCATATAGGTAAATGCTAGGTGAGAGTCCGATCT, the PBM binding z-score was 0.257.
For GCGCCTGGGGCATCAGCAGGTTACCATAACTTAA, the PBM binding z-score was 0.748.
Work on TTACCAAGGTGAGCTGAGGGCGTTGATCCAACTC yielded a PBM binding z-score of -0.0631.
ACTATTAGTTGAGACGAGGGCAACCGATAGGTTG showed a PBM binding z-score of 0.833.
TTACCAAGGTGAAAGTCGTTGATCCCTCTGTAGA gave a PBM binding z-score of 0.61.
Sequence CTACCAAGGTGCACAAGGTCGTTGATTACTATTC has a PBM binding z-score of 1.29.
Sequence AGAATGAGGTTATACCTAGATCAGGGAAGAAAGT has a PBM binding z-score of 1.75.
With CGTCAAAGTTCAACTAAGGTACCGTAAAGCACGC the PBM binding z-score was 5.81.
TCTCGGAGGACACGAAGGCCAGAGCTTTCCAGAG showed a PBM binding z-score of 0.605.

The sequences below were run on RARg homodimer (NR concentration 270 nM) in the same assay as above.
Procedure, shortened: as §1
Sequence TCGAGTAGGTTAGGGGCATTGAGAATGGCGTCGA has a PBM binding z-score of 0.129.
Work on TCGTATAGGTAAACAGGTGAAAGTCCGTAAGTTA yielded a PBM binding z-score of 0.358.
In the case of CTCGAAAGGTCGGATGAGGTGAGTATACGGATAA, the PBM binding z-score is reported as 3.26.
With CAAACTAGATCAAGGTCAAAGTCGGTTTGTGCCA the PBM binding z-score was 3.29.
Work on CATAGCAGGCCAATCTGGGTCACTCAAGGCTTGA yielded a PBM binding z-score of 1.57.
With AGAATGAGGTTATACGAAGATCAGGGAAGAAAGT the PBM binding z-score was 1.
Work on GCTGCTAGGTGAACTGATGGTCAGCTAAAGCTCG yielded a PBM binding z-score of 0.47.
For CGACCTAGGTCAGAACAGGACAGTGAAGGATGAT, the PBM binding z-score was 4.04.
CGAACTAGGTCATAACAGGACAGTGAAGGATGAT was tested, and the PBM binding z-score was 3.91.
TCGGGTAGGTTAGTCGGGGCATTCAGCCAACATA gave a PBM binding z-score of 0.704.
CATACATGGTCAGCTAGGCCAGAGTAGGGACGGC gave a PBM binding z-score of 0.731.
TCTATTAGTTGAAGGGCAACCAACGAGTCCGTTT showed a PBM binding z-score of 0.495.
Sequence CAAACTAGGTCACGAAAGGTGAAAGTCGAATGAC has a PBM binding z-score of 6.37.
GCAGACAGGTGACACGCAGGTAACTCAGGGTGGC gave a PBM binding z-score of 0.52.
In the case of AGAATGAGGTTAAGATCAGGTAAACAGAATACAT, the PBM binding z-score is reported as 1.76.
In the case of CCTACTGGGCCAAAGGTCATTGAATCCAATGCTC, the PBM binding z-score is reported as 4.83.
With TCGAGTTGGTCAAAGGTCACACACTCGAAATGCG the PBM binding z-score was 5.89.
For TCCTATAGGTAATACAGGTGAAAGTCGGCATCTA, the PBM binding z-score was 0.243.
GATACAGGGTCAGCTAGAGCCCAGAGTATGGAAA gave a PBM binding z-score of 4.33.
TCGAGTAGGTTAGGGGCATTTAGAATGGCGTCGA showed a PBM binding z-score of 0.0778.
CGAACTAGGTCAAGGGCAGTGAATCTCCGCACGC gave a PBM binding z-score of 4.64.
For TAGCCTAGGTCATGAGGGCCAGTATAGTGTCGGC, the PBM binding z-score was 4.57.
CGTCCAAGGTCATAGGAGGGCAGTGAAGACAGAT gave a PBM binding z-score of 5.89.
GCTCCTAGGTCAGGTTGGTCAGCTAACGGGTACG was tested, and the PBM binding z-score was 3.46.
In the case of ATCTAAAGGTCGACGAGGTGAGTATACACCGTTT, the PBM binding z-score is reported as 4.38.
With ATATGTAGGTTAGCTGGGGTCATCCAGACTAGGC the PBM binding z-score was 3.52.
With CAAACTAAGTCAAAGGTCAAAGTCGAGCCAACCA the PBM binding z-score was 5.86.
AATACAGGGTCATCGTAGGCCAGAGAACGCACAG showed a PBM binding z-score of 5.66.
TCATATAGGTATATGCTAGGTGAAAGTCCGATCT gave a PBM binding z-score of 0.277.
In the case of ACTTACGGGCCAACGAGGTTATAGCACGCGTATA, the PBM binding z-score is reported as 0.949.
With TCATATAGGTAAATGCTAGGTGAGAGTCCGATCT the PBM binding z-score was 0.032.
GCGCCTGGGGCATCAGCAGGTTACCATAACTTAA was tested, and the PBM binding z-score was 0.657.
In the case of TTACCAAGGTGAGCTGAGGGCGTTGATCCAACTC, the PBM binding z-score is reported as -0.0832.
ACTATTAGTTGAGACGAGGGCAACCGATAGGTTG showed a PBM binding z-score of 0.861.
TTACCAAGGTGAAAGTCGTTGATCCCTCTGTAGA gave a PBM binding z-score of 0.23.
Sequence CTACCAAGGTGCACAAGGTCGTTGATTACTATTC has a PBM binding z-score of 0.782.
AGAATGAGGTTATACCTAGATCAGGGAAGAAAGT was tested, and the PBM binding z-score was 1.14.
In the case of CGTCAAAGTTCAACTAAGGTACCGTAAAGCACGC, the PBM binding z-score is reported as 6.61.
Sequence TCTCGGAGGACACGAAGGCCAGAGCTTTCCAGAG has a PBM binding z-score of 1.84.
